# This is part of a sample that, as a whole, favours compounds with a hit. Of some 79,000 tested, about 15% had one in any assay. Unmarked numbers belong to inactive results. The source made the active and inactive calls. Cut-off read from the data, not from the text of the source: active = growth inhibition above about 70%; inactive = the rest.
# How the values were obtained:
# [1] = NCI Yeast Anticancer Drug Screen. Data for the rad50 strain (AID 155);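 note: 0% = growth of vehicle-only cultures of the same strain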; conditions: S. cerevisiae rad50 strain growth inhibition, stronger effect = higher value
# Summary of the method: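 Readout: growth inhibition relative to vehicle-treated cultures. Compound exposure was carried out in a genetically defined yeast strain deficient in DNA damage repair.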
# [2] = NCI Yeast Anticancer Drug Screen. Data for the mec2-1 strain (AID 157); conditions: S. cerevisiae mec2-1 strain, stronger effect = higher value
# Summary of the method: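 Strain: mec2-1 (DNA repair/cell cycle alteration). Compound exposure, then growth measured; inhibition expressed relative to vehicle.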
# [3] = NCI Yeast Anticancer Drug Screen. Data for the sgs1 mgt1 strain (AID 161);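 note: 0% = growth of cultures given vehicle only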; conditions: S. cerevisiae sgs1 mgt1 strain, stronger effect = higher value
# Summary of the method: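 Genetically altered yeast, compound exposure, growth inhibition relative to vehicle.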
# [4] = NCI Yeast Anticancer Drug Screen. Data for the cln2 rad14 strain (AID 165);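 note: 0% = growth equal to vehicle treated cultures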; conditions: S. cerevisiae cln2 rad14 strain, stronger effect = higher value
# Summary of the method: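 Compounds are applied to the cln2 rad14 yeast strain, and growth is then compared with that of vehicle-treated cultures to give inhibition.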
# [5] = NCI Yeast Anticancer Drug Screen. Data for the bub3 strain (AID 167); conditions: S. cerevisiae bub3 mutant strain, stronger effect = higher value
# Summary of the method: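 Readout: yeast growth inhibition, expressed relative to vehicle-only wells. The test organism is a mutant strain from a panel with lesions in DNA repair or checkpoint genes.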
# [6] = NCI Yeast Anticancer Drug Screen. Data for the mlh1 rad18 strain (AID 175); conditions: S. cerevisiae mlh1 rad18 strain growth inhibition, stronger effect = higher value
# Summary of the method: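 Read-out is yeast growth inhibition, calculated against vehicle-only controls. The compound was applied to a strain engineered with DNA damage repair alterations.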
# [7] = at 5.0 µM (retest, dose inferred, filed as 0.5)
# [8] = at 50.0 µM (retest, dose inferred, filed as 5.0)
Structure (SMILES),"growth inhibition [1, 7]","growth inhibition [1, 8]",growth inhibition ([1]; at 50.0 µM),"growth inhibition [2, 7]","growth inhibition [2, 8]",growth inhibition ([2]; at 50.0 µM),"growth inhibition [3, 7]","growth inhibition [3, 8]",growth inhibition ([3]; at 50.0 µM),"growth inhibition [4, 7] [%]","growth inhibition [4, 8]",growth inhibition ([4]; at 50.0 µM),"growth inhibition [5, 7]","growth inhibition [5, 8]",growth inhibition ([5]; at 50.0 µM),"growth inhibition [6, 7]","growth inhibition [6, 8]",growth inhibition ([6]; at 50.0 µM)
Nc1ccc(C(=O)N/C(=C\c2ccc3c(c2)OCO3)c2nc3ccccc3s2)cc1,23%,99% (active),97.2% (active),-2%,99% (active),98.5% (active),54%,99% (active),98.2% (active),15,98% (active),96.3% (active),32%,98% (active),97.4% (active),30%,98% (active),98.4% (active)
CC(=O)N1C(c2[nH]c3ccccc3c2Cc2ccccc2)CCN1c1ccccc1 (configuration not stated),-27%,94% (active),84.9% (active),-14%,98% (active),87% (active),-20%,94% (active),88.3% (active),-12,96% (active),85.7% (active),-18%,96% (active),87.5% (active),-27%,95% (active),83.8% (active)
N=C(N)Cc1ccc(NC(=O)c2ccc(C(=O)Nc3ccc(CC(=N)N)cc3)cc2)cc1,3%,-8%,21.4%,2%,14%,34.2%,-11%,-21%,78.4% (active),-7,-16%,14.7%,-3%,-11%,56.3%,2%,-49%,27.9%
CN(C)CC(C)(C)C(/C=C/c1ccccc1)=N\Nc1ccccc1,3%,61%,98.1% (active),0%,68%,90.2% (active),12%,72% (active),97.8% (active),6,47%,97.3% (active),1%,91% (active),98.6% (active),2%,76% (active),98.3% (active)
O=C1c2cccc(O)c2C(=O)c2c(OC3OC(CO)C(O)C(O)C3O)cccc21 (configuration not stated),6%,68%,76.8% (active),10%,48%,24.5%,4%,52%,78% (active),16,59%,34.4%,6%,60%,74.8% (active),-7%,62%,47.5%
CCCCCCCCCCCCNC(=O)C[n+]1ccc(C(N)=O)cc1,-34%,72% (active),61.2%,-6%,61%,49%,1%,77% (active),74.2% (active),-6,86% (active),24.6%,-9%,94% (active),29.2%,0%,92% (active),41.8%
FC1(F)C2=C(SC3=C(S2)C(F)(F)C3(F)F)C1(F)F,9%,99% (active),99.2% (active),-4%,98% (active),70.5% (active),38%,100% (active),99.1% (active),6,95% (active),74.9% (active),-7%,95% (active),97.7% (active),19%,97% (active),97.7% (active)
CC12OC(=O)C(C(N)=O)=C1C=C(c1ccccc1)CC2c1ccccc1 (configuration not stated),-1%,23%,65%,12%,53%,43.9%,-5%,67%,86.8% (active),-3,21%,82.5% (active),-4%,60%,87.5% (active),11%,83% (active),86.1% (active)
CC(=O)N(/C=C\c1sc2ccccc2[n+]1C)c1ccccc1,38%,96% (active),90.5% (active),27%,98% (active),87.5% (active),61%,89% (active),84% (active),33,65%,89.8% (active),27%,98% (active),91.3% (active),54%,97% (active),90.6% (active)
CC(C=O)Cc1ccccc1 (configuration not stated),2%,-6%,-8.9%,5%,-1%,-8.05%,3%,-4%,-3.35%,-2,-8%,37%,-1%,-4%,10.3%,-4%,-8%,-1.45%
CCCC(=O)Nc1cc([N+](=O)[O-])ccc1O,-129%,97% (active),99.3% (active),-38%,98% (active),90% (active),-51%,88% (active),63.2%,-57,84% (active),96.7% (active),-57%,97% (active),95.2% (active),-127%,93% (active),98% (active)
COc1cc(C2C(Cl)C(=O)N2NC(=O)c2ccccc2O)cc(OC)c1OC (configuration not stated),-8%,77% (active),76.3% (active),-10%,70% (active),70.5% (active),1%,81% (active),78.8% (active),-2,40%,35.2%,-11%,48%,80.8% (active),6%,87% (active),78.8% (active)
COc1ccc(C2C3C(=O)OCCOC(=O)C3C2c2ccc(OC)c(OC)c2)cc1OC (configuration not stated),1%,49%,12.5%,13%,51%,17.2%,4%,49%,14.2%,21,59%,7.7%,15%,62%,18.9%,15%,67%,37.5%
C=CCNC(=S)N/N=C/c1nccc(-c2ccccc2)c1C,37%,96% (active),73.3% (active),29%,97% (active),81.6% (active),46%,96% (active),82% (active),38,94% (active),84.7% (active),54%,95% (active),84.5% (active),24%,93% (active),78.5% (active)
Cc1nc(N)nc(-c2ccccc2)c1N=Nc1ccc(Cl)cc1,-2%,61%,54.9%,17%,73% (active),29.1%,1%,74% (active),23.9%,-7,56%,51.3%,-1%,86% (active),88.2% (active),-13%,89% (active),81.7% (active)
CCCCCCCCN(CCCCCCCC)CC(O)c1cc(-c2ccc(Cl)cc2)nc2c(Cl)cccc12 (configuration not stated),1%,5%,19.1%,-1%,1%,25.2%,-3%,20%,35.6%,-4,-13%,45.4%,2%,12%,6.6%,3%,4%,33.5%
COc1ccc2nc3cccc([N+](=O)[O-])c3c(NCCO)c2c1,75% (active),95% (active),86.6% (active),78% (active),98% (active),90% (active),82% (active),96% (active),87.8% (active),68,97% (active),87.2% (active),24%,86% (active),86.9% (active),77% (active),96% (active),87.8% (active)
C(=C\c1ccc(-[n+]2nc(-c3ccccc3)nn2-c2ccccc2)cc1)/c1ccccc1,85% (active),98% (active),91.5% (active),81% (active),100% (active),93.4% (active),79% (active),100% (active),93.4% (active),54,99% (active),93.2% (active),86% (active),99% (active),92.3% (active),95% (active),99% (active),90.9% (active)
CCCN(CCC)C(=O)C(C)C,1%,-1%,9.95%,2%,-4%,-5.6%,-1%,-7%,-5.3%,0,-4%,32.5%,-2%,-2%,-13.1%,3%,-3%,16.1%
